Screens from PubChem.
Marburg entry = inhibitors of Marburg virus binding or entry into cells; Marburg virus pseudotype entry/binding inhibition, cell-based; AID 720532; Potency, µM (top dose mostly 49.2 µM), for the others: top-dose activity change, negative = inhibition, most hits filed as inhibitors; hit rate 6.5% among 18,000
LASV entry inh = blocks Lassa virus binding or cell entry; Lassa virus pseudotyped entry inhibition, cell-based qHTS; Potency, µM (titrated, usually from 49.2 µM), without a hit: at the highest dose activity change, negative = inhibition, most hits filed as inhibitors; hit rate 4.1% among 18,000
The depositor's hits bear a star; ? = inconclusive; . = no result given; [ ] = another dose, or the depositor's remark. A selection: hits, their analogues and other compounds. The true share with any hit is near 8.6%. The call rests on the fitted dose curve; tested in HEK293 cells. On the % scale 0 is the no-effect control and ±100 the full control effect; potency means the concentration at half of the fitted maximal effect.

SMILES	Marburg entry	LASV entry inh
CC1OC(=O)C(C(C)C)NC(=O)C(C(C)C)OC(=O)C(C(C)C)NC(=O)C(C)OC(=O)C(C(C)C)NC(=O)C(C(C)C)OC(=O)C(C(C)C)NC(=O)C(C)OC(=O)C(C(C)C)NC(=O)C(C(C)C)OC(=O)C(C(C)C)NC1=O (stereo not drawn)	89µM*	0.13µM*
CCC(C)C(=O)OC1C[C@@]2(C)C(c3ccoc3)OC(=O)CC23OC2(C)OC34C(OC(=O)C(C)C)[C@]3(O)C(OC(=O)C5(C)OC5C)[C@]5(C)CC3(O)[C@](C)(C5CC(=O)OC)C14O2 (stereo partly drawn)	14µM*	3%
CN(C)CCCN1c2ccccc2Sc2ccc(C(F)(F)F)cc21	11µM*	?
COc1ccc(/C=C/c2cc(O)cc(O)c2)cc1	1%	-3%
C[C@@H]1CC[C@H]2C(=O)N(Cc3ccccc3)C[C@H](O)CN2[C@@H]1c1ccc(Br)cc1	3%[8.59 µM]	-1%[8.59 µM]
COc1ccc(COC(=O)NN=C2C[C@@H](O)[C@@H](O)[C@@H]3[C@H]4C(=O)N(C5CCCCC5)C(=O)[C@@H]4CC[C@@H]23)cc1	-29%[8.59 µM]	.
O=C(C1CCCCC1)N1C[C@H](O)[C@H](n2cc(C3CC3)nn2)C[C@@H]1c1ccccc1	22%	2%
COc1cc2c3cc1Oc1cc(ccc1O)C[C@@H]1c4c(cc(OC)c(O)c4Oc4ccc(cc4)C[C@@H]3N(C)CC2)CC[N+]1(C)C	1%	-9%
COc1cc(-c2ccc(Cl)cn2)cc2c1OCCN(C(=O)c1ccccc1-n1cccn1)C2	10%	-6%
CCCCCCCCCCCCCCCC(=O)C(F)(F)F	5%	-1%
C[C@@H]1[C@@H](c2ccccc2)Oc2c(Cl)cccc2S(=O)(=O)N1C	18%	3%
COC(=O)c1cccc(C(=O)N2CCc3c(cnc(C)c3CNC(=O)c3ccsc3)C2)c1	-11%	-18%
COc1cc(Cl)c(CN2CCOc3ccc(CN4CCCCC4CO)cc3C2)cc1OC (stereo not drawn)	?	5%
COc1ccc(CN2CCN(C(c3ccc(F)cc3)c3ccc(F)cc3)CC2)c(OC)c1OC	10µM*	22µM*
Cc1ccc(-c2c(C)cc3oc(=O)cc(-c4ccccc4)c3c2C)cc1	-17%	?
CCC(=O)c1ccc(O)cc1	17%	-4%
C=C1C(=O)OC2CC1C(OC(C)=O)CC(C)=CCCC(C)=CCC[C@@]2(C)O (stereo partly drawn)	16µM*	11µM*
COC(=O)C1(C(=O)OC)CC=CCc2ccccc2[C@H]1C[N+](=O)[O-]	3%[8.59 µM]	-8%[8.59 µM]
Cc1cc2c(c(-c3ccc4nc(C)ccc4c3)c1)OC(CNC(=O)Cc1ccn(C)c1)C2 (stereo not drawn)	2%	-13%
CC1(C)CCCC2(C)C3C(O)CC2(C)C(O)C31 (stereo not drawn)	2%	-12%
O=C(OC1Cc2c(O)cc(O)cc2OC1c1cc(O)c(=O)c2c(O)c(O)cc(C3Oc4cc(O)cc(O)c4CC3OC(=O)c3cc(O)c(O)c(O)c3)c2c1)c1cc(O)c(O)c(O)c1 (stereo not drawn)	1.3µM*	-16%
CC1=C(C(=O)OC(C)C)C(c2cccc([N+](=O)[O-])c2)C(C(=O)OC2CN(C(c3ccccc3)c3ccccc3)C2)=C(N)N1 (stereo not drawn)	-24%	-20%
CC(=O)N[C@@H]([C@@H](O)[C@H](O)[C@H](O)CO)[C@@H](O)CC(=O)C(=O)O	?	-7%
C=C1C/C(=C\C)C(=O)O[C@@H]2CCN3CC=C(COC(=O)[C@@]1(C)O)[C@H]23	0%[17.8 µM]	3%[17.8 µM]
O[C@H](CCCN1CCN(c2ncc(F)cn2)CC1)c1ccc(F)cc1	-26%	0%
O=C1C[C@@H](c2ccc(O)cc2)Oc2cc(O)cc(O)c21	21%[17.8 µM]	31%[17.8 µM]
O=S(=O)(O)c1ccc2nc(-c3ccccc3)[nH]c2c1	-1%	?
CCCCCCCCCCCCC/C=C/[C@@H](O)[C@H](CO)NCCCCCCCC	9%	8%
